# In PubChem BioAssay (NCATS):
# Activity calls are given as the source filed them. The rule behind the calls is not given here.
# Assay: Immunotoxin (HA22) sensitization/mitigation study. Vehicle arm (PBS) (AID 1159510)
# Conditions: cancer cells viability with PBS vehicle (HA22 study); series mostly up to 46.1 µM
# Potency is the fitted concentration of half-maximal effect.
row,Structure (SMILES),Potency
1,CN1CCN(c2cc(C(=O)Nc3ccc4c(c3)-c3c(c(C(N)=O)nn3-c3ccc(F)cc3)CC4)c(Cl)cn2)CC1,26.4 µM (active)
2,CN(C)Cc1ccc(-c2nc3cccc4c3n2CCNC4=O)cc1,23.5 µM (active)
3,N#CC[C@H](C1CCCC1)n1cc(-c2ncnc3[nH]ccc23)cn1,23.5 µM (active)
4,Cc1cnc(-c2cnc(NCCNc3ccc(C#N)cn3)nc2-c2ccc(Cl)cc2Cl)[nH]1,0.935 µM (active)
5,CCOc1cc(C(=O)Nc2ccc(Cl)c(-c3nc4ccccc4[nH]3)c2)cc(OCC)c1OCC,14.8 µM (active)
6,Cc1cccc(-c2nn(C(=S)Nc3ccccc3)cc2-c2ccnc3ccccc23)n1,18.7 µM (active)
7,Cc1cccc(-c2[nH]c(C(C)(C)C)nc2-c2ccc3nccnc3c2)n1,inactive
8,CC(=O)NC(C)c1ccc(Oc2ccc(OC(C)C)cc2)cc1 (stereo unspecified),16.6 µM (active)
9,CC(O)=C(C#N)C(=O)Nc1ccc(C(F)(F)F)cc1,16.6 µM (active)
10,C/C(=C\C(=O)Nc1ccccc1C(=O)O)c1ccc2ccccc2c1,16.6 µM (active)
11,CCCn1c(=O)c2[nH]c(C34CC5CC3C[C@@H](C5)C4)nc2n(CCC)c1=O,16.6 µM (active)
12,CCC(=C(c1ccccc1)c1ccc(OCCN(C)C)cc1)c1ccccc1,23.5 µM (active)
13,CC(C)OC(=O)C1=CN(C(=O)c2ccc(F)c(F)c2)CC(C)(C)c2c1[nH]c1ccccc21,2.96 µM (active)
14,CCC[C@H](NC(=O)C(C#N)=Cc1cccc(Br)n1)c1ccccc1,1.05 µM (active)
15,CN(C)CCCNC(=O)c1ccc(-c2cc(O)c3ncccc3c2)cc1,16.6 µM (active)
16,COc1cc2c(Oc3ccc4[nH]c(C)cc4c3F)ncnc2cc1OCCCN1CCCC1,13.2 µM (active)
17,CN1CCN(CCOc2cc(OC3CCOCC3)c3c(Nc4c(Cl)ccc5c4OCO5)ncnc3c2)CC1,20.9 µM (active)
18,NC(=O)C1CCCc2c1[nH]c1ccc(Cl)cc21 (stereo unspecified),inactive

row,Structure (SMILES),Potency
1,COc1cc2nccc(Oc3ccc(NC(=O)C4(C(=O)Nc5ccc(F)cc5)CC4)cc3)c2cc1OC,20.9 µM (active)
2,NC(=O)c1c(OCc2c(F)cc(Br)cc2F)nsc1NC(=O)NCCCCN1CCCC1,23.5 µM (active)
3,CNC(=O)c1ccc(N2C(=S)N(c3ccc(C#N)c(C(F)(F)F)c3)C(=O)C2(C)C)cc1F,inactive
4,Clc1ccc2ncc(-c3cccc(NC4CNC4)n3)n2c1,20.9 µM (active)
5,COc1cc(C)c(Sc2cnc(NC(=O)c3ccc(CNC(C)C(C)(C)C)cc3)s2)cc1C(=O)N1CCN(C(C)=O)CC1 (stereo unspecified),14.8 µM (active)
6,COc1ccc(CCN2CCN(CCCc3ccccc3)CC2)cc1OC,23.5 µM (active)
7,CC1(C)CCC(c2ccc(Cl)cc2)=C(CN2CCN(c3ccc(C(=O)NS(=O)(=O)c4ccc(N[C@H](CCN5CCOCC5)CSc5ccccc5)c(S(=O)(=O)C(F)(F)F)c4)cc3)CC2)C1,0.332 µM (active)
8,CCN(CC)CCCCNc1nc2cc(Cl)c(Cl)cc2nc1-c1ccc(-c2cccs2)s1,18.7 µM (active)
9,CCCCn1c(=O)n(Cc2ccccc2F)c(=O)c2[nH]c(Cc3ccc(NC(C)=O)cc3)nc21,inactive
10,C[C@]12CC[C@H](O)CC1=CC[C@@H]1[C@H]2CC[C@]2(C)C(c3cccnc3)=CC[C@H]12,1.87 µM (active)
11,O=C(Nc1ccccc1-c1cn2c(CN3CCNCC3)csc2n1)c1cnc2ccccc2n1,26.4 µM (active)
12,CCc1cncnc1N1CCN(Cc2nc3ccc(C(F)(F)F)cc3[nH]2)CC1,7.43 µM (active)
13,COc1ccc(C2=N[C@H](c3ccc(Cl)cc3)[C@H](c3ccc(Cl)cc3)N2C(=O)N2CCNC(=O)C2)c(OC(C)C)c1,2.64 µM (active)
14,CCOC(CN1C(=O)[C@](CC(=O)Nc2ccc(C)cc2)(NC(=O)Nc2ccc(C)cc2)c2ccccc21)OCC,23.5 µM (active)
15,NC(CO)(CO)CCc1ccc(Sc2cccc(OCc3ccccc3)c2)cc1Cl,23.5 µM (active)
16,COc1ccc(CCN(C)CCCOc2ccc(S(=O)(=O)c3[nH]c4ccccc4c3C(C)C)cc2)cc1OC,26.4 µM (active)
17,COc1ccc(CC2SC(=O)NC2=O)cc1C(=O)NCc1ccc(C(F)(F)F)cc1 (stereo unspecified),inactive
18,CC(C)(C)c1cc(NC(=O)Nc2ccc(-c3cn4c(n3)sc3cc(OCCN5CCOCC5)ccc34)cc2)no1,0.59 µM (active)
